This is an account of results in PubChem BioAssay AID779 (Sanford-Burnham Center for Chemical Genomics, 2007).

SMILES strings stand for the structures. Values without a mark were called inactive. The rule behind the calls is not given here.

The nature of this assay: PLAP enzyme activity inhibition – biochemical, colorimetric, counter-screen, dose response (AID 779). The note with it: colorimetric OD read-out. (Counterscreens check selectivity or assay interference.)
One may read the IC50 as the midpoint of a concentration-inhibition curve. As for `CCOC(=O)c1c(C)oc2c1c(C(c1cccnc1)N1CCOCC1)c(O)c1ccccc12` (stereo unspecified), the IC50 was more than 50 µM. As for `CN(C)c1ccc(/C=C/C=C2/SC(=S)N(c3ccccc3)C2=O)cc1`, the IC50 is more than 50 µM. Next, `CC(C)(C)C(=O)c1sc2nc(-c3cccs3)cc(C(F)(F)F)c2c1N`: more than 50 µM; `O=C(c1ccc2c(=O)n(Cc3ccc4c(c3)OCO4)c(=S)[nH]c2c1)N1CCCCC1`: more than 50 µM; `CCCn1nc(-c2ccccc2)c2nc3ccccc3nc21`: more than 50 µM. Next, `CCOC(=O)C1=C(c2ccccc2)N=c2s/c(=C\c3cc(OC)c(OC)c(OC)c3)c(=O)n2C1c1cccs1` (stereo unspecified): more than 50 µM; `Cc1ccc(-n2c(C)nc3oc4ccccc4c(=O)c3c2=O)cc1`: more than 50 µM; `Cc1nn(-c2ccccc2)c2c1C(c1cccnc1)N1C=C(S(=O)(=O)N3CCCCC3)C=CC1=N2` (stereo unspecified): more than 50 µM. Next, `CCn1c(SCc2nc(-c3ccccc3)no2)nnc1-c1cccs1`: more than 50 µM; `COc1ccc(C(c2nnnn2Cc2cccs2)N2CCN(c3ccccc3F)CC2)cc1` (stereo unspecified): more than 50 µM; `Oc1ccc(-c2cn3c(n2)SCC3)cc1O`: more than 50 µM. Consider `COc1cc(NC(=O)c2ccc(COCC(F)(F)F)cc2)cc(OC)c1OC`, for which the IC50 is more than 50 µM. In the case of `Cc1cc2ccccc2n1CCNC(=O)c1ccccc1`, the IC50 is more than 50 µM.

With `Brc1ccc(-c2nnc(-c3cccc(Br)c3)o2)cc1`, the IC50 is more than 50 µM. For the compound `CCOc1ccc(/C=C/C2=Cc3c(sc(NC(=O)CSc4n[nH]c(N)n4)c3C#N)C(C)(C)C2)cc1`, the IC50 was more than 50 µM.

Consider `O=C1/C(=C\c2ccc(-c3ccccc3Cl)o2)SC(=S)N1CC1CCCO1` (stereo unspecified), for which the IC50 is more than 50 µM.

On to `CCSc1nnc(-c2sc3nnc(-c4ccccc4)c(-c4ccccc4)c3c2N)o1`, for which the IC50 is more than 50 µM. Next, `COc1ccc2sc3ccccc3c(=O)c2c1OC`: more than 50 µM. For `Cc1ccc2cc(/C=C3\N=C(c4ccccc4)OC3=O)c(N3CCOCC3)nc2c1`, the IC50 is more than 50 µM. Regarding `N#CC(c1nc2ccccc2nc1N1CCCC1)S(=O)(=O)c1cccs1` (stereo unspecified), the IC50 was more than 50 µM. On to `CN(C)c1ccc(/C=C/C(=O)c2cccc(Br)c2)cc1`, for which the IC50 was more than 50 µM. Then `COC(=O)Sc1nnc(-c2ccc(Br)cc2)o1`, with more than 50 µM; and `CCSc1nnc(NC(=O)C(C(F)(F)F)C(F)(F)F)s1`, with more than 50 µM; and `C/C(=C\C(=O)c1ccccc1)NNc1nc2ccccc2s1`, with more than 50 µM. Take `COc1ccc(S(=O)(=O)Nc2cc(Sc3ncn[nH]3)c(O)c3ccccc23)cc1`: the IC50 was more than 50 µM. For `COc1ccc(N(C(=O)c2ccco2)S(=O)(=O)c2cc(Cl)c(Cl)cc2Cl)cc1`, the IC50 was more than 50 µM. As for `COc1ccc(NC2=Nc3ccccc3N3C2=Nc2c(c(C)nn2-c2ccc(C)cc2)C3c2cccnc2)cc1` (stereo unspecified), the IC50 is more than 50 µM. With `O=C(O)c1ccc(CN(c2ccccn2)S(=O)(=O)c2ccccc2)cc1`, the IC50 was more than 50 µM. Next, `COc1ccc(Cc2nnc(NC(=O)Cc3cccs3)s2)cc1`: more than 50 µM; `Cc1c(NC(=S)N/N=C/c2cccc(O)c2)c(=O)n(-c2ccccc2)n1C`: more than 50 µM; `CC1(C)CCCN(C(=O)c2coc(=O)c(Br)c2)C1`: more than 50 µM.
